# Compound activity deposited in PubChem by several laboratories.
# The list is not random: actives were taken first. Their share in the collection is about 4.1%.
# NLRP3 yeast inh = NALP3 inhibition in yeast; Yeast reconstituted NLRP3/ASC/caspase-1, beta-gal luminescence, 24 h; inhibition, % at 10 µM; 0.39% of 330,000 active; AID 2825;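 active means inhibition of 50% or more; inactive means inhibition below 50%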;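 further: plate controls were induced DMSO wells for no effect and uninduced yeast grown without galactose for full effect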
# tim23-1 inh = growth inhibitors of tim23-1 mutant yeast; inhibition, % at 20 µM; 1.3% of 330,000 active; S. cerevisiae tim23-1 growth, BacTiter-Glo luminescence, 24 h;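 active means growth inhibition of the mutant yeast at or above 50%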;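 further: temperature-sensitive mutant grown at 25 °C; plate controls were DMSO-treated mutant yeast for no effect and medium wells lacking yeast for full effect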
# tim10-1 inh = inhibits growth of tim10-1 mutant yeast; 2.2% of 330,000 active; S. cerevisiae tim10-1 ts strain growth, BacTiter-Glo, 24 h; inhibition, % at 20 µM;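 active means inhibition of at least 40%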;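 further: mutant grown at 25 °C; 0% = DMSO wells with yeast and 100% = wells holding no yeast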
# NALP1 inh = NALP1 inhibition | S. cerevisiae NALP1/ASC/caspase-1 growth, X-gal OD620, 72 h | inhibition, % at 10 µM | 0.61% of 280,000 active; in the data active means inhibition mostly above about 24%, no sharp cut-off; inactive means mostly below about 32%
# TIM10 inh = growth inhibitors of TIM10 yeast strain; S. cerevisiae TIM10 strain growth, BacTiter-Glo luminescence, 24 h; inhibition, % at 10 µM; 1.4% of 330,000 active; AID 463195;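 active means inhibition of 40% or more at the single tested concentration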;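 further: wild-type TIM10 isogenic control strain grown at permissive 25 °C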
# PfHsp90 yeast 2 = reduces growth (ATP signal) of yeast expressing P. falciparum Hsp90. inhibition, % at 9.4 µM. S. cerevisiae expressing PfHsp90, BacTiter-Glo ATP, 48 h; yeast lacking PDR1 and PDR3 efflux regulators. 0.32% of 310,000 active;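 active means every replicate shows inhibition above about 80%, whatever the replicate mean, limit read from the data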;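 further: 0% = DMSO neutral controls and 100% = 20 µM radicicol positive controls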
# tim10-1 confirm = confirmation of tim10-1 mutant yeast growth inhibitors. shares compounds with tim10-1 inh. inhibition, % at 20 µM. S. cerevisiae tim10-1 ts strain growth, BacTiter-Glo, 24 h. 56% of 7,400 active. AID 463213;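 active means inhibition of yeast growth at or above a set limit in either of two repeat tests at 20 µM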;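 further: tim10-1 mutant grown at permissive 25 °C to find synthetic lethal compounds; 0% = DMSO yeast wells and 100% = medium wells without yeast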
# TIM10 conf = TIM10 yeast growth inhibition, confirmed; 63% of 4,600 active; inhibition, % at 10 µM; S. cerevisiae tim10 strain growth, BacTiter-Glo luminescence, 24 h; shares compounds with TIM10 inh;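 active means inhibition of yeast growth at or above a set limit in either of two replicates at 10 µM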;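 further: this counterscreen used the strain with wild-type TIM10; 0% = yeast with DMSO and 100% = medium wells lacking yeast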
# tim23-1 conf = confirmation of tim23-1 mutant yeast growth inhibitors; shares compounds with tim23-1 inh; S. cerevisiae tim23-1 growth, BacTiter-Glo luminescence, 24 h; inhibition, % at 20 µM; 83% of 4,400 active; AID 463218;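 active means inhibition above about 39% in either of two replicate wells at 20 µM, limit read from the data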;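 further: temperature-sensitive tim23-1 mutant grown at 25 °C; 0% = DMSO wells with yeast and 100% = medium wells without yeast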
# Active calls of the source: *; x = no result given.
SMILES,NLRP3 yeast inh,tim23-1 inh,tim10-1 inh,NALP1 inh,TIM10 inh,PfHsp90 yeast 2,tim10-1 confirm,tim23-1 conf,others
COc1ccc(NC(=O)CCC(=O)N/N=C/c2ccc([N+](=O)[O-])s2)cc1,6.0,62.5*,50.5*,27.5,83.2*,116.3*,38.6*,62.1*,TIM10 conf=25.2
COc1ccc(CN(CCN(C)C)c2ccccn2)cc1,1.8,6.4,-14.8,18.5,5.5,-19.0,x,x,
O=C(/C=C/c1cccc(Cl)c1)c1ccc([N+](=O)[O-])o1,42.9,95.0*,93.9*,x,96.5*,107.8*,96.1*,98.8*,TIM10 conf=98.7*
COc1cc(S(=O)(=O)NCc2ccc(F)cc2)ccc1-n1cnnn1,5.5,10.4,-2.7,14.3,-3.5,-6.6,x,x,
CC(NC(=O)CN1CCOCC1)c1ccc(F)cc1 (centres undefined),1.8,-7.9,-3.3,16.7,5.7,-4.8,x,x,
CN1Cc2c(N3CCOCC3)nc3sc(C(=O)c4ccc(Br)cc4)c(N)c3c2CC1(C)C,45.1,57.8*,57.7*,11.0,21.0,x,-16.4,52.6*,
O=C(Nc1ccc2oc(-c3ccncc3)nc2c1)c1ccc([N+](=O)[O-])o1,-10.6,69.0*,45.4*,6.9,52.8*,-36.6,68.3*,78.9*,TIM10 conf=74.9*
CN(Cc1ccccc1)c1nc(CN2CCOCC2)nc2scc(-c3ccccc3)c12,-6.7,64.8*,47.4*,17.8,54.6*,2.4,41.5*,60.8*,TIM10 conf=39.6*
CC(=O)Oc1oc(-c2ccccc2)nc1C=Nc1ccccc1,11.6,77.0*,53.4*,4.3,40.6*,-6.9,48.6*,76.2*,TIM10 conf=44.0*
COc1ccc(/C=C/c2nnc(NC(=O)C(C)(C)C)s2)cc1,26.5,52.1*,41.1*,x,29.6,3.3,31.4*,46.1*,
COc1ccc(NC(=O)/C(Cl)=C(/Cl)S(=O)Cc2ccccc2)cn1 (centres undefined),21.8,86.4*,48.6*,13.1,69.2*,119.0*,33.7*,13.9,TIM10 conf=83.9*
O/C=c1\ccc2cccc3nc(C(F)(F)F)nc1c23,3.3,50.1*,62.9*,0.5,52.3*,8.2,53.7*,50.1*,TIM10 conf=50.8*
O=C(NCC1CC1)c1ccc2c3n(nc2c1)-c1ccc(Cl)cc1CO3,13.7,67.4*,47.7*,x,53.8*,-19.5,34.7*,53.5*,TIM10 conf=57.4*
Cc1ccc(C(=O)NCCOC23CC4CC(CC(C4)C2)C3)cc1,14.9,44.7,32.9,18.7,33.4,-1.6,x,x,
COC(=O)C(C)NC(=O)C12CC3CC(C1)CC(c1ccc(C)cc1)(C3)C2 (centres undefined),20.5,30.1,38.8,6.6,21.5,2.7,x,x,
O=C(CS(=O)c1ccc(C(F)(F)F)cc1[N+](=O)[O-])Oc1ccccc1 (centres undefined),-19.0,71.7*,49.7*,-23.7,70.4*,-9.4,57.2*,74.6*,TIM10 conf=45.8*
COc1cccc(C(=O)NCC(=O)N2CCC3(CC2)NCCc2[nH]cnc23)c1OC,12.8,-1.2,1.3,24.1,-8.9,7.4,x,x,
COC(=O)C1=C(C)NC(=S)NC1c1ccc(-c2cccc(Cl)c2)o1 (centres undefined),12.1,52.1*,50.3*,1.1,53.2*,17.0,38.6*,48.6*,TIM10 conf=1.4
O=C(NCCc1ccccc1)C(c1cccs1)N(C(=O)c1csnn1)C1CC1 (centres undefined),-7.8,12.6,18.8,15.2,15.8,-3.2,x,x,
CC1=NN(c2ccccc2)C(=O)/C1=C\c1cn(CCC#N)nc1-c1ccc(Cl)cc1,12.9,53.7*,43.1*,26.9,54.1*,7.1,31.4,51.4*,TIM10 conf=38.0*
CCc1ccc(C(=O)NNC(=O)CN2C(=O)NC(CC)(c3ccccc3)C2=O)cc1 (centres undefined),2.2,-9.4,-67.4,x,-26.7,-8.5,x,x,
Cc1ccc(/C=C2/NC(=O)N(c3ccccc3)C2=O)o1,2.5,14.3,7.3,-0.1,-5.5,17.6,x,x,
O=C(COc1ccc(F)cc1)Nc1nc(-c2ccccn2)cs1,43.6,40.8,21.9,x,-5.7,-11.3,x,x,
Cc1ccc(C(=O)/C=C/c2cc(Br)cc(Br)c2O)o1,35.3,65.0*,52.7*,7.8,38.1,-5.0,50.0*,66.4*,
COc1ccc(C(=O)NCCn2ccc3ccccc32)cc1,31.2,25.6,-11.3,10.0,3.4,5.3,x,x,
SMILES,NLRP3 yeast inh,tim23-1 inh,tim10-1 inh,NALP1 inh,TIM10 inh,PfHsp90 yeast 2,tim10-1 confirm,tim23-1 conf,others
CC1CCCCC1NC(=O)/C(C#N)=C/c1ccc(F)c(F)c1 (centres undefined),22.9,54.5*,48.0*,40.2,59.1*,10.1,59.2*,46.3*,TIM10 conf=70.1*
COc1ccc(NC(=O)/C(C#N)=C/c2ncc([N+](=O)[O-])n2C)c(OC)c1,47.9,83.5*,58.4*,x,24.6,15.3,66.2*,81.0*,
Cc1ccccc1C(=O)NC(=S)Nc1ccccc1C(=O)O,9.5,18.0,29.6,-35.0,7.4,-7.6,x,x,
O=C(OC(c1ccccc1)c1nccc2ccccc12)c1cc([N+](=O)[O-])cc([N+](=O)[O-])c1 (centres undefined),18.1,57.0*,53.9*,18.5,42.7*,-61.3,44.5*,47.3*,TIM10 conf=-6.6
Cn1nc(C(F)(F)F)c(-c2ccc(F)cc2)c1NC(=O)c1cccnc1,20.6,-3.0,-11.0,x,3.7,1.8,x,x,
CCN(CC)C(=O)Oc1ccc2c(=O)c(-c3ccc(OC)cc3)coc2c1,7.8,30.6,26.0,-1.2,26.7,-16.8,x,x,
CN(C(=O)c1ccccc1OCc1ccc(F)cc1)c1c(N)n(Cc2ccccc2)c(=O)[nH]c1=O,8.8,-4.3,-11.8,x,0.2,x,x,x,
O=C(Nc1ccccc1N1CCOCC1)c1ccc([N+](=O)[O-])o1,12.6,70.0*,79.6*,10.5,90.1*,109.0*,80.1*,70.8*,TIM10 conf=93.6*
Cc1cc(C)c(OCCCNC2CCCC2)c(Br)c1,24.2,13.3,11.1,25.2,4.6,-25.2,x,x,
COc1ccc(C(=O)C2CCN(S(=O)(=O)c3ccc4c(c3)OCCO4)CC2)cc1,18.1,59.5*,56.3*,2.6,67.9*,-14.2,56.5*,45.9*,TIM10 conf=60.7*
O=C(CCl)Nc1sccc1C(=O)c1ccccc1,-3.9,59.9*,53.7*,x,47.5*,-11.6,54.7*,49.9*,TIM10 conf=51.9*
